Measurements as given in PubChem BioAssay (NCI).
Values joined by “and” are separate entries in the source; they are usually repeats but may differ in a detail not shown here. Equal entries are not always repeated. The panel holds about 83,000 compounds, 20% with a hit somewhere; the sample as a whole holds those more often.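 Treatment: one concentration, 48 hours, 96-well format. Scoring: percent growth, with anything below 10 considered active.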 A number with no mark means an inactive call. Active and inactive are the calls of the source.

Test system: HL-60(TB) leukemia
Experiment: NCI-60 one-dose screen, 48 h (100 = growth as untreated, 0 = no growth, -100 = all killed)
Settings: 10 µM unless noted

| SMILES | growth |
| --- | --- |
| O=C(/C=C/c1ccco1)c1ccc(Nc2nc(Nc3ccc(F)cc3)nc(Nc3ccc(Cl)cc3)n2)cc1 | -93.7% (active) |
| NS(=O)(=O)OCC1OC(n2cnc3cncnc32)C(O)C1O (stereo unspecified) | 37.8% [0.1 µM] and 27.5% [0.1 µM] |
| CC(C)Cn1cnc2c3ccccc3nc(NCn3nc(-c4cc(Cl)cc(Cl)c4Cl)oc3=S)c21 | 43.8% |
| C/C(=N/O)c1ccc(F)cc1 | 102% |
| O=S(=O)(Nc1ccccc1)c1ccc(C2CC3(Cl)C(Cl)=C(Cl)C2(Cl)C3(Cl)Cl)cc1 (stereo unspecified) | 13% |
| CCN1CC(=O)N(/N=C2\C(=O)Nc3ccccc32)C1=S | 82.7% |
| CNC(=O)c1ccc(C)c(-n2c(C)cc(OCc3ccc(F)cc3F)c(Br)c2=O)c1 | 61.1% and 91% |
| O=C(CSc1nc2sc3c(c2c(=O)n1Cc1ccccc1)CCCC3)N1CCN(c2ccccc2)CC1 | 90.3% |
| COc1ccc(-c2[nH]ncc2Nc2cc(OC)c(OC)c(OC)c2)cc1 | 31.6% |
| COc1c(B(O)O)cccc1-c1nc2c(F)cc3[nH]ncc3c2c2c1CCCC2 | -28.3% (active) |
| O=C(NNC(=O)c1ccc(-n2cc(-c3ccccc3)nn2)cc1)Nc1ccccc1 | 95.4% |
| O=C(Nc1cccc(F)c1)c1cc(=O)[nH]c2cc(Br)ccc12 | 3.41% (active) |
| NC(=S)N1N=C(c2ccccc2)CC1c1cn(-c2ccccc2)nc1-c1ccc(OCc2ccccc2)cc1 (stereo unspecified) | 114% |
| COc1ccc(-c2c(N)n[nH]c2-c2cc(OC)c3c(c2)OCCO3)cc1 | 47.1% |
| O=C1/C(=C\c2cn(-c3ccccc3)nc2-c2ccc(-c3cccs3)cc2)CCc2ccccc21 | 50.2% |
| COc1ccc(C(=O)COc2ccc(/C=C3\Oc4ccc5ccccc5c4C3=O)cc2)cc1 | 87.3% |
| O=C(Cn1c(=O)ccn(CCCCCCCCOc2ccc(Br)cc2)c1=O)Nc1ccc(Oc2ccc(Cl)cc2)cc1 | 48.7% |
| COc1ccc(-n2nnc(C(=O)O)c2-c2cc(OC)c(OC)c(OC)c2)cc1 | 98.8% |

| SMILES | growth |
| --- | --- |
| COc1ccc(-c2nc(SCCC(C)C)nc(Nc3ccc(F)c(Cl)c3)c2C#N)cc1 | 107% |
| CC(C)N=c1cc2n(-c3ccc(Cl)cc3)c3ccccc3nc-2cc1Nc1ccc(Cl)cc1 | -6.14% (active) and -2.06% (active) and -36.3% (active) |
| O=C1c2ccccc2C(=O)c2c1oc1c2c(=O)[nH]c2ccccc21 | 2.26% (active) |
| CN1C(=O)/C(=C/c2ccc(C(=O)Nc3ncc(Cc4ccc(Cl)cc4)s3)cc2)SC1=S | 57.6% |
| CCS(=O)(=O)c1cc(=O)[nH]c(=O)[nH]1 | 117% |
| COc1ccc(/C=C2\COc3ccc(O)c(O)c3C2=O)cc1 | -5.92% (active) |
| N#CC1=C(c2ccc(Cl)cc2)Nc2c(c(-c3ccc(Cl)cc3)nn2-c2ccccc2)C12C(=O)Nc1ccc(Cl)cc12 (stereo unspecified) | 15.2% |
| O=C(Nc1cccc(-n2cc(-c3ccncc3)c(-c3ccc(Cl)c(O)c3)n2)c1)Nc1ccc(Cl)c(Cl)c1 | -6.98% (active) |
| CCC(/C=C\C(C)=O)CC | 104% |
| C(=C\c1nc2ccccc2s1)/c1ccc(N2CCOCC2)s1 | 24% |
| C=C[C@@H]1C[C@@H]2Cc3cc(Cl)ccc3N1O2 | 13.8% |
| CC1(/C=N/NC(N)=S)NC(=O)NC1=O (stereo unspecified) | 86.8% |
| COc1ccccc1C(=O)/C=C/c1cc2cccc(OC)c2[nH]c1=O | -10.5% (active) |
| COc1ccc(C(=O)c2cc3c(N)c(C(=O)Nc4cccc(Cl)c4C)sc3nc2C)cc1 | -60.6% (active) |
| COc1ccc2c(c1)[n+]([O-])c(C(=O)/C=C/C=C(\Cl)c1cc(OC)c(OC)c(OC)c1)c(C)[n+]2[O-] | 107% |
| COC(=O)CNC(=O)C(=O)c1c(O)c(O)c(C(C)C)c2cc(C)c(-c3c(C)cc4c(C(C)C)c(O)c(O)c(C(=O)C(=O)NCC(=O)OC)c4c3O)c(O)c12 | 24.6% |
| C=C1CCC[C@]2(C)CCC[C@H](C)[C@@H](OC(C)=O)[C@@H]3OC(=O)C(=C)[C@@H]3C[C@H]1O2 | 41.8% |
| O=C(CNc1nnc(-c2cccnc2SCc2ccccc2)s1)Nc1nc(Cl)cc(Cl)n1 | 96.2% |
